Assay results: PubChem BioAssay (NCATS)
Inconclusive results are not listed. Active and inactive are the calls of the source. Calls follow the shape of the dose curve; as a rule, active = well fitted inhibition curve with a large enough effect; inconclusive = small, poorly fitted or top-dose-only effect; inactive = flat fitted curve, though single readings scatter.

How the values were obtained:
Experiment in all cases: qHTS profiling for inhibitors of Plasmodium falciparum proliferation (AID 504749); also: nearly all actives have a fitted effect of over 60% in size
Conditions in all cases: P. falciparum in erythrocytes, SYBR Green DNA, 72 h; series mostly up to 28.7 µM
AA1029 = system: AA1029
Summary of the method: (§1)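 Quantitative HTS: compounds pinned into medium, infected erythrocytes added (0.3% parasitemia, 2.5% hematocrit), 72 h culture at 37 C under 5% CO2. Saponin/Triton lysis with SYBR Green I, overnight RT, then fluorescence read.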

AS120 = system: AS120
Summary of the method: as §1

ATS189 = system: ATS189
Summary of the method: as §1

ATS95 = system: ATS95
Summary of the method: as §1

C2A = system: C2A
Summary of the method: as §1

CP185 = system: CP185
Summary of the method: as §1

CP191 = system: CP191
Summary of the method: as §1

CP192 = system: CP192
Summary of the method: as §1

CP194 = system: CP194
Summary of the method: as §1

CP201 = system: CP201
Summary of the method: as §1

CP203 = system: CP203
Summary of the method: as §1

CP211 = system: CP211
Summary of the method: as §1

CP215 = system: CP215
Summary of the method: as §1

CP217 = system: CP217
Summary of the method: as §1

CP237 = system: CP237
Summary of the method: as §1

CP238 = system: CP238
Summary of the method: as §1

CP247 = system: CP247
Summary of the method: as §1

CP250 = system: CP250
Summary of the method: as §1

CP252 = system: CP252
Summary of the method: as §1

CP256 = system: CP256
Summary of the method: as §1

Measured: Potency

OB(O)O
inactive: all assays above

CN1CCC(OC(=O)C(Oc2ccc(Cl)cc2)Oc2ccc(Cl)cc2)CC1
inactive: all assays above

O=C1c2ccccc2C(=O)c2c1ccc(O)c2O
inactive: all assays above

CN1C(=O)OC(C)(C)C1=O
inactive: all assays above

Cc1cc(=O)c(C(=O)N[C@@H](C(=O)N[C@@H]2C(=O)N3C(C(=O)O)=C(CSc4nnnn4C)CS[C@H]23)c2ccc(O)cc2)c[nH]1
inactive: all assays above

NCC[C@H](O)C(=O)N[C@@H]1C[C@H](N)[C@@H](O[C@H]2O[C@H](CN)CC[C@H]2N)[C@H](O)[C@H]1O[C@H]1O[C@H](CO)[C@@H](O)[C@H](N)[C@H]1O
inactive: all assays above

Cc1nc(NS(=O)(=O)c2ccc(N)cc2)nc(C)c1Br
inactive: all assays above

O=C(O)CCC/C=C\C[C@@H]1[C@@H](/C=C/[C@@H](O)COc2cccc(Cl)c2)[C@H](O)C[C@@H]1O
inactive: all assays above

CO
inactive: all assays above

C[C@H](N)C(=O)N[C@@H](C)P(=O)(O)O
not listed: CP215
inactive: all other assays above

S=C1SCN(Cc2ccccc2)CN1Cc1ccccc1
inactive: all assays above

[O]=[Bi][O][Bi]=[O]
inactive: all assays above

Cc1ncc(COP(=O)(O)O)c(CN)c1O
not listed: CP247
inactive: all other assays above

Cc1ncc[nH]1
not listed: CP215
inactive: all other assays above

CCCCCCCCCCCCCCCCCCCCCC(=O)Nc1ccn([C@@H]2O[C@H](CO)[C@@H](O)[C@@H]2O)c(=O)n1
inactive: all assays above

Cc1ncc(C[n+]2csc(CCOP(=O)(O)O)c2C)c(N)n1
not listed: CP250
inactive: all other assays above

O=C(OCc1ccccc1)c1ccc(O)cc1
inactive: all assays above

CCOC(=S)SSC(=S)OCC
not listed: CP247
inactive: all other assays above

CCCCCCCCCCCC(=O)OCC(O)CO (stereo unspecified)
inactive: all assays above

CCOC(C)OCC
inactive: all assays above

CCCCCc1ccc(C)cc1O
not listed: CP247
inactive: all other assays above

C[C@]12CCC(=O)C[C@@H]1CC[C@@H]1[C@@H]2CC[C@]2(C)C=CC[C@@H]12
not listed: CP237 | CP250
inactive: all other assays above

O=C(O)CCC(=O)c1ccc(-c2ccccc2)cc1
not listed: CP215
inactive: all other assays above

CC(C)NCC(O)COc1ccccc1-n1cccc1 (stereo unspecified)
not listed: CP237
inactive: all other assays above

CCN(CC)CCOc1ccc2nc(N(C)C)sc2c1
not listed: CP215
inactive: all other assays above

CN1C(C(=O)Nc2ccccn2)C(=O)c2sc(Cl)cc2S1(=O)=O (stereo unspecified)
not listed: CP237
inactive: all other assays above

COc1ccc(/C=C/C(=O)OCCC(C)C)cc1
not listed: CP250
inactive: all other assays above

Cc1cc2nc3c(=O)[nH]c(=O)nc-3n(C[C@H](O)[C@H](O)[C@H](O)COP(=O)(O)OP(=O)(O)OC[C@H]3O[C@@H](n4cnc5c(N)ncnc54)[C@H](O)[C@@H]3O)c2cc1C
not listed: CP247
inactive: all other assays above
